# High-throughput results deposited in PubChem BioAssay by several laboratories.
# Rows were chosen to be rich in hits. Some 3.1% of all compounds tested hit in one or more screens of this group.
# NadD block = inhibitors of Staphylococcus aureus NadD; purified NadD enzyme, colorimetric absorbance read-out; inhibition, % at 20 µM; 360,000 compounds, 0.78% hits; in the data active means inhibition above about 26%
# FAS TE block = blocks the thioesterase domain of human fatty acid synthase. P49327. recombinant FAS-TE, OMFH fluorogenic substrate, fluorescence endpoint. inhibition, % at 15 µM. 360,000 compounds, 0.67% hits. AID 602261;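 active means compounds whose normalised, plate-corrected inhibition of enzyme fluorescence in the single-dose primary screen is 50% or more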;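 further: 0% = DMSO with enzyme and 100% = substrate without enzyme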
# Calb FLC = C. albicans growth modulation with fluconazole. C. albicans CaCi-2 (fluconazole-resistant clinical isolate) + fluconazole, Alamar Blue growth, 48 h. growth inhibition, % (concentration not given with the values). 300,000 compounds, 0.57% hits. AID 1979;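 active means growth inhibition above about 58% in most replicates, limit read from the data, passing the limit was not always enough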;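 further: all wells also contain fluconazole at 8 µg/ml as a sub-toxic cotreatment; 0% = median of DMSO wells and 100% = median of geldanamycin control wells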
# ATG4B inh = ATG4B (human) cysteine protease inhibition; ATG4B cleavage of LC3-PLA2, NBD-HPC fluorescence, 1 h; AID 504462; Q9Y4P1; inhibition, % at 8.33 µM; 340,000 compounds, 0.51% hits; in the data active means inhibition above about 40%
# SUMO Mot1 rescue = SUMOylation pathway inhibition by Mot1-301 growth rescue; S. cerevisiae Mot1-301 growth rescue, ATP luminescence, 38.5C; percent above DMSO median, 100 means doubled; growth rescue, % at 18.8 µM; 320,000 compounds, 1% hits;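 active means every valid replicate shows activation above 250% relative to neutral control wells; inactive means the rest, any valid replicate at or below 250%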;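 further: OY570 slx delta 5 strain wells were the positive control but not used for scaling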
# Mot1 SUMO dose = yeast SUMO pathway inhibition in dose response; S. cerevisiae Mot1-301 galactose growth, ATP luminescence, 24 h; -100 = growth of slx-deleted rescue strain; AID 493004; 2,300 tested, under 10 active; shares compounds with SUMO Mot1 rescue; growth activity, percent, % at 42 µM;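 active means Signal drops as the depositor expects, and the fitted half-maximal dose is no more than ten times the top valid tested dose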;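 further: more negative values mean stronger growth rescue toward the control strain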
# The depositor's hits bear a star; / = not tested or not shown; + = active, no number; [ ] = remark or other dose.
SMILES,NadD block,FAS TE block,Calb FLC,ATG4B inh,SUMO Mot1 rescue,Mot1 SUMO dose
CC1([N+](=O)[O-])COP(=O)(NC2CC2)OC1 (configuration not stated),0.9,-2.0,/,3.4,/,/
CN1C(=O)N(C)C(=O)C2(Cc3cc(NC(=O)c4ccccc4)ccc3N3CCCC32)C1=O (configuration not stated),-8.9,-6.7,8.0,-9.6,-2.3,/
O=C(c1ccccc1)C(CN1CCCC1)c1ccccc1 (configuration not stated),-0.8,-21.1,92.7*,-1.6,560.1*,-1.3
Cc1ccccc1NC(=O)NCCN1CC1,7.5,-1.5,3.7,-1.0,1.0,/
COC(=O)C1CN(C#N)N(c2ccc(Cl)cc2)C12c1ccccc1-c1ccccc12 (configuration not stated),6.4,-15.9,0.7,0.8,792.2*,-1.6
N#CC1=C(N)Oc2c(c(=O)oc3ccccc23)C1c1cccnc1 (configuration not stated),0.7,-3.6,0.2,1.2,-3.7,/
Cc1cccc(C)c1-n1nnnc1C(c1cccs1)N1CCC(n2c(=O)[nH]c3ccccc32)CC1 (configuration not stated),8.4,35.9,/,/,/,/
O=C(O)C1(c2ccc(Cl)cc2)CCC1,4.4,-5.6,17.9,-2.9,/,/
CC1Oc2cc3c(-c4c(O)cc(O)c5c(O)c6c(cc45)OC(C)C(C)C6=O)c(O)cc(O)c3c(O)c2C(=O)C1C (configuration not stated),36.5*,22.2,-11.6,25.8,3.0,/
COc1ccc(OC)c(N2C(=O)/C(=C/c3ccco3)C(=O)NC2=S)c1,/,/,-2.0,87.1*,-13.4,/
COC(=O)c1cn(C(=O)c2cccc3ccccc23)c2ccccc12,-8.5,35.6,3.0,-2.7,490.0*,-0.6
C[C@H](CO)N1C[C@H](C)[C@@H](CN(C)C(=O)Oc2ccc3ccccc3c2)OCc2cnnn2CCCC1=O,4.0,-7.3,/,/,/,/
COc1cccc(-c2sc3ccccc3c2-c2ccc(OCCN3CCOCC3)cc2)c1,-7.4,24.3,/,-11.3,462.5*,/
CN(C=O)CP(=O)(O)CN(C)C=O,5.1,-8.0,-4.8,-5.5,569.9*,0.1
Cc1ccc(-c2cc(-c3ccc(C)cc3)[n+](-c3ccc(C(=O)O)cc3)c(-c3ccc(C)cc3)c2)cc1,6.8,-9.8,-22.4,0.9,16.2,/
O=C1NC(=O)C(=Cc2ccc(N3CCOCC3)cc2)C(=O)N1,-5.9,-1.7,5.8,-1.6,505.0*,0.2
C=C[C@@]12CN(C)[C@H]3[C@H]1[C@@]1(C(=O)Nc4ccccc41)C1CC2[C@@H]3CO1,4.9,-3.4,/,7.7,26.1,/
N#CC[N+]1(CCCNP2(=O)C=C(c3ccccc3)OC(c3ccccc3)=C2)CCOCC1,1.4,-6.0,8.2,-3.0,21.6,/
Cn1cc(C(=O)Cc2ccccc2)c2ccccc21,-3.4,-1.8,-10.3,-6.5,671.3*,0.6
COc1ccc(NC(=O)c2cn(CCC#N)nc2-c2cccc(Br)c2)cc1,-8.2,4.2,1.5,-5.4,22.7,/
CCN(C(=O)COC(=O)Cc1ccccc1)c1c(N)n(Cc2ccccc2)c(=O)[nH]c1=O,0.5,-4.4,/,1.8,10.7,/
COc1ccccc1-n1c(O)c(/C=C2\C=Nc3ccccc32)c(=O)[nH]c1=O,0.9,-8.2,-4.1,2.5,561.5*,0.3
COC(=O)C1=C(c2ccc(Cl)c(C(F)(F)F)c2)C[C@@H]2CC[C@H]1N2C(=O)NCCOc1ccccc1,-4.1,32.3,/,-4.5,38.9,/
O=C1NC(=O)C(Sc2ccccc2[N+](=O)[O-])C(=O)N1,2.6,-0.6,-9.6,-2.6,19.7,/
O=[N+]([O-])c1ccccc1CN1CC=C(c2ccc(F)cc2)CC1,-0.2,25.7,1.2,2.2,+,0.8
O=C(O)c1cc(Oc2ccc(C(F)(F)F)cc2Cl)ccc1[N+](=O)[O-],-5.2,-5.7,/,1.0,513.6*,0.2
CC(=O)C1(c2ccccc2)CCNCC1,-2.8,-7.9,-3.9,5.2,706.2*,0.4[21 µM]
CN1C(=O)C(=Cc2cn(CC(=O)N3CCCC3)c3ccccc23)C(=O)N(C)C1=O,0.7,-4.3,2.2,-13.8,+,0.5
CN(C)/C=C/C(=O)C(Cl)(Cl)Cl,-3.9,-4.1,-9.2,-4.1,9.6,/
Cc1ccc2c(c1)=C/C(=C\c1c(O)[nH]c(=S)[nH]c1=O)C(=O)N=2,/,/,0.4,/,14.2,/
